This is an account of results in ChEMBL document CHEMBL1961873, “Compounds: GSK PKIS; Assays: Nanosyn kinase panel” (2012).

Broadly, the inhibition is the relative decrease from the control value, in per cent.

Test [1] addresses Protein kinase C gamma type (Homo sapiens) (UniProt P05129). The conditions noted are these: at 1 µM.
For test [2], the target named is T1, Protein kinase C iota type (Homo sapiens) (UniProt P41743).
T1 sequence (whole entry): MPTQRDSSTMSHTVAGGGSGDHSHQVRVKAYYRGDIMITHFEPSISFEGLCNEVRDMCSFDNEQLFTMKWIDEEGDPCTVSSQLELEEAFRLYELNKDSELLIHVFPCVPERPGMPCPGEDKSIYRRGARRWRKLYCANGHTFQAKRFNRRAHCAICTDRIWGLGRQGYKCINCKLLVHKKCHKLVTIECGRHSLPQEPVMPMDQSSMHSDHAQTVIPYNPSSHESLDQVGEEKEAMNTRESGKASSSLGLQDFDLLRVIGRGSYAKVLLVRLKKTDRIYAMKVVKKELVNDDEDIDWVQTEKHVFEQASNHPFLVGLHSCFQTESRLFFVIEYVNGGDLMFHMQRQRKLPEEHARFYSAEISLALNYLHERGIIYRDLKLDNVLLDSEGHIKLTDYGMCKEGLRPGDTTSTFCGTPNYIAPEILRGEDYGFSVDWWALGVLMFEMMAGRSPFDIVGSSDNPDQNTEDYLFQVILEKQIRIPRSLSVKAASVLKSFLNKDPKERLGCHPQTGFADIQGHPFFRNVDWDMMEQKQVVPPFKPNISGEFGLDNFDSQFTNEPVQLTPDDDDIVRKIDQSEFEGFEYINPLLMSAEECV
The conditions noted are these: at 0.1 µM.

For test [3], the target named is T1, Protein kinase C iota type (Homo sapiens). The conditions noted are these: at 1 µM.
The target of test [4] is Protein kinase C theta type (Homo sapiens) (UniProt Q04759). The conditions noted are these: at 0.1 µM.
For test [5] the target is unchanged. The conditions noted are these: at 1 µM.
Test [6] has as its target Protein kinase C beta type (Homo sapiens) (UniProt P05771). The conditions noted are these: at 0.1 µM.
Test [7] has the same target. The conditions noted are these: at 1 µM.
Test [8] addresses T2, Serine/threonine-protein kinase D1 (Homo sapiens) (UniProt Q15139).
T2 sequence (whole entry): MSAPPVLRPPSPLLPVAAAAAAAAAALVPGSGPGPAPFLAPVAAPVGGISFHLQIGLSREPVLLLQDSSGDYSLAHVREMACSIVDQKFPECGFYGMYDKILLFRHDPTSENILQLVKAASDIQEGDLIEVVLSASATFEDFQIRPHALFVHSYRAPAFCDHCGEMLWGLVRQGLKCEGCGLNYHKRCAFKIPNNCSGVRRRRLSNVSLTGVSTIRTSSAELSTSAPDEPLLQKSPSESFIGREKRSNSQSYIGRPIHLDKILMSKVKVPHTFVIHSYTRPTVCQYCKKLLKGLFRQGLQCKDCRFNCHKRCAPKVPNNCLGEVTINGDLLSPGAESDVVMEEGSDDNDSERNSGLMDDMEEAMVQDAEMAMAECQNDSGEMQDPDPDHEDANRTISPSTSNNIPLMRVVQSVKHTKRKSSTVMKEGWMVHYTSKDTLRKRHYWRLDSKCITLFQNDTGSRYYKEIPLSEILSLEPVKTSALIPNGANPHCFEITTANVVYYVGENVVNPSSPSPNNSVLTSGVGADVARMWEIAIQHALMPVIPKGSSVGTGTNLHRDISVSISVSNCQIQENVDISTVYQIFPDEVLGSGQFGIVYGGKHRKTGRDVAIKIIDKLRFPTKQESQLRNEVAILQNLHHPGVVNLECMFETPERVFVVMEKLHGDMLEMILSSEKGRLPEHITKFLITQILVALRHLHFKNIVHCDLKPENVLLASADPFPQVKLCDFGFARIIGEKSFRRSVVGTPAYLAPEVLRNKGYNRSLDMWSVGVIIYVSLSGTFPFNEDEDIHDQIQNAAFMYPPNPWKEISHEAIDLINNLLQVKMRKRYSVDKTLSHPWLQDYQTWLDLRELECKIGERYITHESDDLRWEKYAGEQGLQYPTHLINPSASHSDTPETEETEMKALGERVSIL
The conditions noted are these: at 0.1 µM.

Test [9] has as its target T2, Serine/threonine-protein kinase D1 (Homo sapiens). The conditions noted are these: at 1 µM.
Test [10] concerns the target T3, Serine/threonine-protein kinase D2 (Homo sapiens) (UniProt Q9BZL6).
T3 sequence (whole entry): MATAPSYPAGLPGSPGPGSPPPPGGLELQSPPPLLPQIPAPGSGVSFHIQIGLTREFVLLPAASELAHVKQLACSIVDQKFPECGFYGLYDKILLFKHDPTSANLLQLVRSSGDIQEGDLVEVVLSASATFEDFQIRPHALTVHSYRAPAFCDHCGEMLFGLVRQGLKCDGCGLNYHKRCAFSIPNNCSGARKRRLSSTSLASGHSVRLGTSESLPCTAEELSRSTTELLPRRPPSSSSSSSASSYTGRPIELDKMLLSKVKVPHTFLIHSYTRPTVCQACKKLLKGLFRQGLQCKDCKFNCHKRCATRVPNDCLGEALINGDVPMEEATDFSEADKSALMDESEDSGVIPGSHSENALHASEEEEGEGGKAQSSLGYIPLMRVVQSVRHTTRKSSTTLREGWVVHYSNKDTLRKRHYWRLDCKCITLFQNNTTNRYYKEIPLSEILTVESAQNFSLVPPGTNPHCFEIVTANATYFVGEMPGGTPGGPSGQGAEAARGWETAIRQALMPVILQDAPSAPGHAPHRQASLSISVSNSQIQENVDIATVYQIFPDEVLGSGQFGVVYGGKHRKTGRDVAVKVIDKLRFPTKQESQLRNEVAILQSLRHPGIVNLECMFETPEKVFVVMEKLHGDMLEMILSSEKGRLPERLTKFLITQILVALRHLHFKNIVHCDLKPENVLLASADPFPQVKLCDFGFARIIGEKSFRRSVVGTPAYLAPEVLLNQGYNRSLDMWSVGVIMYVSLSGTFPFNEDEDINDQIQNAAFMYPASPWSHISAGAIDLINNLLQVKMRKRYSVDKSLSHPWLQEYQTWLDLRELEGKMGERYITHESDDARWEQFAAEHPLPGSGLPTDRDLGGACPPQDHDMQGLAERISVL
The conditions noted are these: at 0.1 µM.

Test [11] concerns the target T3, Serine/threonine-protein kinase D2 (Homo sapiens). The conditions noted are these: at 1 µM.
The target of test [12] is T4, Serine/threonine-protein kinase D3 (Homo sapiens) (UniProt O94806).
T4 sequence (whole entry): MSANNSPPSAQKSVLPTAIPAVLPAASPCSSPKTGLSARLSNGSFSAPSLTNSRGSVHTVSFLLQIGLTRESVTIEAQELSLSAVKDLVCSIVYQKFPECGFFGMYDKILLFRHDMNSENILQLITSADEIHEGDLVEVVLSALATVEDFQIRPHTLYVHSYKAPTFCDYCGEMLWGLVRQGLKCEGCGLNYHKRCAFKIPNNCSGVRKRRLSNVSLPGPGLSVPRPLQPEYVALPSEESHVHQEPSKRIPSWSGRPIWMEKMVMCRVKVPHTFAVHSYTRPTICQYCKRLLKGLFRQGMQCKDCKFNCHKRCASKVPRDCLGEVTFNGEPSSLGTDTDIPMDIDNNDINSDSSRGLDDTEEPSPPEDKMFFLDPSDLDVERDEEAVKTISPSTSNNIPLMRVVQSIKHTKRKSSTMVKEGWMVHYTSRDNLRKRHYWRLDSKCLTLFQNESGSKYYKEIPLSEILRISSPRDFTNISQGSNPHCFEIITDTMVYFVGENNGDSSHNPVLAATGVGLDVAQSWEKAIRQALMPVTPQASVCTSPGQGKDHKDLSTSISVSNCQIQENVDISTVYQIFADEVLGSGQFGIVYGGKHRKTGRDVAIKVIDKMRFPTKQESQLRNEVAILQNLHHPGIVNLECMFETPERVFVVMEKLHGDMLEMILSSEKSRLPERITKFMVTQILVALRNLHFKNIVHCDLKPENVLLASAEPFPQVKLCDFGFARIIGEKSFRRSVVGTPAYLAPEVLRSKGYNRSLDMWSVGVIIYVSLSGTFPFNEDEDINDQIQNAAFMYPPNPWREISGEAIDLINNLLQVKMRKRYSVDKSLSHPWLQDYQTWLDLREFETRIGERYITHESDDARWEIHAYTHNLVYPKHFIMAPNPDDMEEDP
The conditions noted are these: at 0.1 µM.

Test [13] deals with T4, Serine/threonine-protein kinase D3 (Homo sapiens). The conditions noted are these: at 1 µM.
Test [14] has as its target T5, cGMP-dependent protein kinase 1 (Homo sapiens) (UniProt Q13976).
T5 sequence (whole entry): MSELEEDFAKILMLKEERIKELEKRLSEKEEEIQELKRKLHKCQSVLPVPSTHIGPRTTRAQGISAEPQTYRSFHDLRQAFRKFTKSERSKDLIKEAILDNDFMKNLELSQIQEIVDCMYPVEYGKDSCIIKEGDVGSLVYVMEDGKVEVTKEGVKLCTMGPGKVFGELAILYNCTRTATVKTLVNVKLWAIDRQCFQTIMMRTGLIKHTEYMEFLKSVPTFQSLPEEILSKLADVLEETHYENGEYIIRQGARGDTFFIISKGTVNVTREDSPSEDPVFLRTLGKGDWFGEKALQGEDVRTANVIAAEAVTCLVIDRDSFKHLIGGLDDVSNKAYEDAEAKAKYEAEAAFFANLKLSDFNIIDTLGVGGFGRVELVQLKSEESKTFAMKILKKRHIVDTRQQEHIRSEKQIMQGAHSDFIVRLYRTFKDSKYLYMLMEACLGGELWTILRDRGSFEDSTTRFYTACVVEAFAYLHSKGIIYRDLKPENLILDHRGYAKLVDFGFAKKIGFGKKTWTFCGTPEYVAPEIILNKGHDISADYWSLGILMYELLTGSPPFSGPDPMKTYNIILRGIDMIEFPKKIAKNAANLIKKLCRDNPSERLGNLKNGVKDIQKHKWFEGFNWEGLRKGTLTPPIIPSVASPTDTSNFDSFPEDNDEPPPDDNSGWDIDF
The conditions noted are these: at 0.1 µM.

Test [15] addresses T5, cGMP-dependent protein kinase 1 (Homo sapiens). The conditions noted are these: at 1 µM.
Test [16] addresses T6, cGMP-dependent protein kinase 2 (Homo sapiens) (UniProt Q13237).
T6 sequence (whole entry): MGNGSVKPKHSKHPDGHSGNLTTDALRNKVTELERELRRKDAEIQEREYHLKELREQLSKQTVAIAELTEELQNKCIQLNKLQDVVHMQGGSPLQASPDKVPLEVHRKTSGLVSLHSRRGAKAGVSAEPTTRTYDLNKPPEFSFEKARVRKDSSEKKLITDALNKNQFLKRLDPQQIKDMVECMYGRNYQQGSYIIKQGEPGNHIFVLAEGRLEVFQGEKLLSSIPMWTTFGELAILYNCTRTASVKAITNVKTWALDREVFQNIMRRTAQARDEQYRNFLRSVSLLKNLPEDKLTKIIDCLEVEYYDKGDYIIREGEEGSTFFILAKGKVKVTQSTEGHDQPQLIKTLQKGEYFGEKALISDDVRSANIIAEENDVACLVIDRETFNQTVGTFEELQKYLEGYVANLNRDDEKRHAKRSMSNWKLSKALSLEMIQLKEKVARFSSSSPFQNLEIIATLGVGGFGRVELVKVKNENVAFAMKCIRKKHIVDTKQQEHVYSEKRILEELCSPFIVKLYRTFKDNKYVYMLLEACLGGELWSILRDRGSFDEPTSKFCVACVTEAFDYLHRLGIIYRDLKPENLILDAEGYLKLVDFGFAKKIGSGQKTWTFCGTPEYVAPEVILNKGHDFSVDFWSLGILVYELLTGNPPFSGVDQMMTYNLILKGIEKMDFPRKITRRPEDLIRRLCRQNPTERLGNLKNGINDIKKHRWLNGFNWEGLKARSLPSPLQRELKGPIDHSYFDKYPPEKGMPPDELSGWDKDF
The conditions noted are these: at 0.1 µM.

Test [17] addresses T6, cGMP-dependent protein kinase 2 (Homo sapiens). The conditions noted are these: at 1 µM.
Test [18] has as its target T7, cAMP-dependent protein kinase catalytic subunit PRKX (Homo sapiens) (UniProt P51817).
T7 sequence (whole entry): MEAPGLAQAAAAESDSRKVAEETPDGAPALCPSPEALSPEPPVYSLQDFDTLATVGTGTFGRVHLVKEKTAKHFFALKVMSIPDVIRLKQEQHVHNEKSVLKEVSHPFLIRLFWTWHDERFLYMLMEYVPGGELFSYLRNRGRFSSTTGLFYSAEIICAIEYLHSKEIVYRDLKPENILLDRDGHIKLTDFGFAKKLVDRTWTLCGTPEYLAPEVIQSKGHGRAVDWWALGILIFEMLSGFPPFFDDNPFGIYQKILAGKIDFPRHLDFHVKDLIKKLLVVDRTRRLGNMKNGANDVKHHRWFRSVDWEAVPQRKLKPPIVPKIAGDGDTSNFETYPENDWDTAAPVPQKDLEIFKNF
The conditions noted are these: at 0.1 µM.

For test [19], the target named is T7, cAMP-dependent protein kinase catalytic subunit PRKX (Homo sapiens). The conditions noted are these: at 1 µM.
The target of test [20] is Rho-associated protein kinase 1 (Homo sapiens) (UniProt Q13464). The conditions noted are these: at 0.1 µM.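 Further: values are mean percent inhibition of ROCK1.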
Rho-associated protein kinase 1 (Homo sapiens), sequence (Q13464 2-1354 limits assumed): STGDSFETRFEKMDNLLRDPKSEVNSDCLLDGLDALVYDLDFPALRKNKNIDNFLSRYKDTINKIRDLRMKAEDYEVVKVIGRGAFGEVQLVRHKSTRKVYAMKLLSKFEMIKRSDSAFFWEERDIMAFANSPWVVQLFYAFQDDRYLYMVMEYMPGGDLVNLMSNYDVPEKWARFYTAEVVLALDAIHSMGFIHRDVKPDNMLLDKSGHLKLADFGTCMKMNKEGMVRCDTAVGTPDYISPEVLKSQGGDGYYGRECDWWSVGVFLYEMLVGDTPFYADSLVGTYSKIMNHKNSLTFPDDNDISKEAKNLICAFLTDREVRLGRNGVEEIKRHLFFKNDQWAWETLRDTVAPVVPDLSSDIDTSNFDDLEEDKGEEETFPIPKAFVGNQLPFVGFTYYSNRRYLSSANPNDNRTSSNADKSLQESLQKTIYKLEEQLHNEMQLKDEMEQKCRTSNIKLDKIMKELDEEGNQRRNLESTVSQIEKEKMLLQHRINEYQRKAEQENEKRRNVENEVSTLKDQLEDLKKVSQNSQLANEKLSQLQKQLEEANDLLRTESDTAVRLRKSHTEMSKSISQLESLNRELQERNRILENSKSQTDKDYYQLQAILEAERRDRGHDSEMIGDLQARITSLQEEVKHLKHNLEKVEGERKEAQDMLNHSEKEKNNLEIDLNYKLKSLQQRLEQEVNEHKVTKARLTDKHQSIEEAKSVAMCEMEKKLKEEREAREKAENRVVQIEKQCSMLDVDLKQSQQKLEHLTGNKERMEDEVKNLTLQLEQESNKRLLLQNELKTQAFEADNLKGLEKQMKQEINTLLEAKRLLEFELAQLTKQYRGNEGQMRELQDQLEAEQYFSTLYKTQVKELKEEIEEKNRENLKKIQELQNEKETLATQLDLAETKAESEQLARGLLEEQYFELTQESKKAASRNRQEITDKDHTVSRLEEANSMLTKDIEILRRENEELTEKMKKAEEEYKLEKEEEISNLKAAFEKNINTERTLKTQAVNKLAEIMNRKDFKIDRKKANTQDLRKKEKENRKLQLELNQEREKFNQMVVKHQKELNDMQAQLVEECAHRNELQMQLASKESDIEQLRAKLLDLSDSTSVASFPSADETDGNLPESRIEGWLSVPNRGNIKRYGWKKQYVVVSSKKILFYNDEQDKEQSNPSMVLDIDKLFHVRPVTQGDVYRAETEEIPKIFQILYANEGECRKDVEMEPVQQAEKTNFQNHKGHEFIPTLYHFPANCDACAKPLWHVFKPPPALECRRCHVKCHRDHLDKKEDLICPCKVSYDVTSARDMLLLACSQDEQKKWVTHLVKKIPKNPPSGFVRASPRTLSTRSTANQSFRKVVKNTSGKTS

Protein kinase C beta type (Homo sapiens), sequence (P05771 2-671 limits assumed): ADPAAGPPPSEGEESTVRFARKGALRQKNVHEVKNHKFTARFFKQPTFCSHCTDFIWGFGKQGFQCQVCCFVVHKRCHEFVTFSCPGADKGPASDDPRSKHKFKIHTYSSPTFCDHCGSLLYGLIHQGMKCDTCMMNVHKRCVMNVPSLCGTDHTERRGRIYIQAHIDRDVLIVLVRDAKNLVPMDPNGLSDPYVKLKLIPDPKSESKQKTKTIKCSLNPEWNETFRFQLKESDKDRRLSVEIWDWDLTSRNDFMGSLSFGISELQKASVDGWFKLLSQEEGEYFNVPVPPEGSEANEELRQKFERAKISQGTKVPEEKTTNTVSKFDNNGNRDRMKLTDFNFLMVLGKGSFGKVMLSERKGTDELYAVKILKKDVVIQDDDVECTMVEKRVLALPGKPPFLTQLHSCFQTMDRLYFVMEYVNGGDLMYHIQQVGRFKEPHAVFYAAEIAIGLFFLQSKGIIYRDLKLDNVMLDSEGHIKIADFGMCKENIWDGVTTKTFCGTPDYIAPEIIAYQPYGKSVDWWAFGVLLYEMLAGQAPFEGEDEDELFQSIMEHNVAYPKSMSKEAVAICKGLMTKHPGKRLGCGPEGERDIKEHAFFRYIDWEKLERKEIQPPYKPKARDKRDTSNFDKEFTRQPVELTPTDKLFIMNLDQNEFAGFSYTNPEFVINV
Protein kinase C theta type (Homo sapiens), sequence (Q04759 whole entry, looked up): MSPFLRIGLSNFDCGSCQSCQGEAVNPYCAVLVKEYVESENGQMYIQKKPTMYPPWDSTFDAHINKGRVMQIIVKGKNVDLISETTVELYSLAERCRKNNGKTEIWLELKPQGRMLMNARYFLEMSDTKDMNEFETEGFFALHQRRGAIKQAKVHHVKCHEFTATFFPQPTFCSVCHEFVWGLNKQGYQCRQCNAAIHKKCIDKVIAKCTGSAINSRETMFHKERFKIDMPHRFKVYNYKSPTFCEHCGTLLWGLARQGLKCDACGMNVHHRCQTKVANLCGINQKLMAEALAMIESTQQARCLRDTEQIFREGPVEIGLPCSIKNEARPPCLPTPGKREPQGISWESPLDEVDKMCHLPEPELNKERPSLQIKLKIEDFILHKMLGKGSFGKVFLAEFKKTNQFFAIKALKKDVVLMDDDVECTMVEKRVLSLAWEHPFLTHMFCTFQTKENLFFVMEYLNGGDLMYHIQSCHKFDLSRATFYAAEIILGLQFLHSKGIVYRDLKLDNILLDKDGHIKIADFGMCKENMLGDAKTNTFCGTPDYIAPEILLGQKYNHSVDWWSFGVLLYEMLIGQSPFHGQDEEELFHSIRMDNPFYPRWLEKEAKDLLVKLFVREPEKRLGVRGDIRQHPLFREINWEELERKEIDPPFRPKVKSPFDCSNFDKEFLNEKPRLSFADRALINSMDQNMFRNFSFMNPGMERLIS

Take `NC(=O)c1cc(-c2ccc(F)cc2)cc(-c2ccncc2)c1N`: the inhibition in test [1] was determined as 5.15%; in test [2] it was 0.73%; in [3] it was 0.87%; in test [4], 1.84%; in [5] it was 3.65%; in test [6], 1.46%. Moreover, the inhibition in test [7] amounted to 1.35%; in [8], 4.65%; in test [9], 3.31%; in test [10] it was 3.51%; in test [11] it was 4.06%; in test [12] it was 3.88%. The inhibition in test [13] amounted to 2.86%; in [14] it was 1.49%; in test [15], 5.83%; in [16], 1.73%; in test [17], 2.74%; in test [18], 1.1%. Moreover, the inhibition was 3.07% in test [19] and -0.55% in test [20].
